Measurements: PubChem BioAssay (Tox21)
Records with an inconclusive call do not appear. Active and inactive are the calls of the source. Unless noted, calls follow the shape of the dose curve; as a rule, active = well fitted curve in the direction sought with a large enough effect in the repeat runs; inconclusive = weak or mixed curves; inactive = no such curve, though single readings can be large; an effect the other way counts as inactive or inconclusive.

Key:
[1] = qHTS assay to identify small molecule agonists of the TGF-beta/Smad signaling pathway - cell viability counter screen (AID 1346829); also: top concentration of the series differs between compounds; nearly all actives have a fitted effect of over 45% in size
Summary of the method: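 Tox21 qHTS format: SBE-bla HEK 293T cells treated with DMSO-dissolved compounds for 5 hr; CellTiter-Glo luminescence after 30 min at room temperature.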

[2] = qHTS assay to identify small molecule agonists of the TGF-beta/Smad signaling pathway (AID 1346859; active = well fitted activation curve with a large enough effect in the signal ratio in the repeat runs, not every such curve was filed as active; the % refers to the signal ratio; also: series mostly up to about 77 µM)
Summary of the method: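 Smad-responsive beta-lactamase reporter cells (HEK 293T) received compounds from DMSO stocks after overnight attachment, were incubated 5 hr, then treated 2 hr with FRET substrate before dual-emission fluorescence measurement (405 nm excitation).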

[3] = target: Thyrotropin-releasing hormone receptor (Homo sapiens) (UniProt P34981); test: qHTS assay to identify small molecule antagonists of the thyrotropin-releasing hormone receptor (TRHR) signaling pathway (AID 1346877; active = well fitted inhibition curve with a large enough effect in the repeat runs, not every such curve was filed as active; also: series mostly up to about 51 µM)
Summary of the method: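 Calcium signal in dye-loaded TRHR/HEK293 cells; compounds added 5 min before TRH (1 nM final); fluorescence monitored 3 min at 1 s steps.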

[4] = target: Thyrotropin-releasing hormone receptor (Homo sapiens) (UniProt P34981); test: qHTS assay to identify small molecule agonists of the thyrotropin-releasing hormone receptor (TRHR) signaling pathway (AID 1346891; calls by dose curve;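 also: HEK293 cells expressing TRHR with calcium dye readout; series mostly up to about 58 µM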)
Summary of the method: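 Agonist-mode calcium mobilisation screen: TRHR-transfected HEK293 cells cultured overnight (18 h), dye-loaded for 2 h at 37 °C, exposed to compounds, and monitored by fluorescence for 3 min.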

[5] = Human pregnane X receptor (PXR) small molecule agonists, qHTS cell viability counter screen (AID 1346977); also: nearly all actives have a fitted effect of over 50% in size
Summary of the method: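 Measures live-cell protease fluorescence (CellTiter-Fluor) in PXR-Luc HepG2 cells treated 24hr with compounds at 37C. Cells had 5hr to attach before pin transfer of DMSO solutions.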

[6] = Caspase-3/7 induction in HepG2 cells by small molecules, qHTS assay (AID 1346978); also: nearly all actives have a fitted effect of over 15% in size
Summary of the method: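 Wild-type HepG2 cells (2,000/well) were settled 5 h at 37 C, 5% CO2, then exposed to compounds in DMSO for 17 h. Caspase-3/7 activity was read by luminescence 30 min after adding Caspase-Glo 3/7 reagent at room temperature.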

[7] = Caspase-3/7 induction in CHO-K1 cells by small molecules, qHTS cell viability counter screen (AID 1346979); also: nearly all actives have a fitted effect of over 35% in size
Summary of the method: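 In the same wells as the caspase read, viability of compound-treated wild-type CHO-K1 cells was assessed using CellTiter-Fluor, added after 16hr at 37C and measured by fluorescence following 1hr further incubation.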

[8] = Caspase-3/7 induction in CHO-K1 cells by small molecules, qHTS assay (AID 1346980); also: nearly all actives have a fitted effect of over 15% in size
Summary of the method: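 Wild-type cells were seeded at 1,500 per well and settled 5 hr at 37 C, 5% CO2, then exposed to DMSO-dissolved compounds for 17 hr. Caspase-Glo 3/7 reagent was added, and luminescence was read after 30min at room temperature.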

[9] = Caspase-3/7 induction in HepG2 cells by small molecules, qHTS cell viability counter screen (AID 1346981); also: series mostly up to about 92 µM; nearly all actives have a fitted effect of over 30% in size
Summary of the method: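 After a 5-hr attachment period at 37 C and 5% CO2, wild-type HepG2 cells received compounds in DMSO. Sixteen hours later CellTiter-Fluor was dispensed and the fluorescent signal quantified after a further hour.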

[10] = target: Nuclear receptor subfamily 1 group I member 2 (Homo sapiens) (UniProt O75469); test: Human pregnane X receptor (PXR) small molecule agonists, qHTS assay (AID 1346982); also: nearly all actives have a fitted effect of over 35% in size
Summary of the method: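 Tox21 qHTS; PXR-Luc HepG2; compounds pinned from DMSO; 24 hr, 37 C; ONE-Glo luciferase detection, 30 min room temperature.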

[11] = target: Nuclear receptor subfamily 1 group I member 2 (Rattus norvegicus) (UniProt Q9R1A7); test: Rat pregnane X receptor (rPXR) activation by small molecules, qHTS assay (AID 1346983); conditions: rPXR luciferase reporter cells, One-Glo luminescence, 24 h; max activation: active compounds read high; also: nearly all actives have a fitted effect of over 20% in size
Summary of the method: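 Cell-based rPXR luciferase reporter assay, 2,000 cells per well, rested 5hr at 37 C before compound addition in DMSO, then 24 hr at 37 C. One-Glo reagent was added and luminescence read after 30 min at room temperature.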

[12] = target: Nuclear receptor subfamily 1 group I member 2 (Homo sapiens) (UniProt O75469); test: CYP3A4 induction through human pregnane X receptor (PXR) by small molecules, qHTS assay (AID 1346984); also: nearly all actives have a fitted effect of over 40% in size
Summary of the method: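 Cells (DPX-2; HepG2 with PXR element plus CYP3A4-promoter luciferase) settled 5hr, then were treated 24hr at 37C. A 3hr, 3uM-final Luciferin-IPA step preceded luminescence measurement with One-Glo.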

[13] = target: Cytochrome P450 2D6 (Homo sapiens) (UniProt P10635); test: Cytochrome P450 Family 2 Subfamily D Member 6 (CYP2D6) small molecule antagonists: luciferase reporter qHTS assay (AID 1671196); also: nearly all actives have a fitted effect of over 50% in size; also: potency is read from the fitted curve at half-maximal effect; as to activity change, negative = inhibition: series mostly up to about 120 µM
Summary of the method: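 Room-temperature luminescent CYP2D6 activity assay: compound preincubated 10 min with enzyme–substrate mix, NADPH-initiated reaction 1 h, detection reagent 20 min before reading.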

[14] = target: Cytochrome P450 2C19 (Homo sapiens) (UniProt P33261); test: Cytochrome P450 Family 2 Subfamily C Member 19 (CYP2C19) small molecule antagonists: luciferase reporter qHTS assay (AID 1671197); also: series mostly up to about 120 µM; nearly all actives have a fitted effect of over 65% in size
Summary of the method: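 Relative luminescence units recorded 20 min after the detection reagent stopped a 1 h, 37C CYP2C19 reaction on proluciferin substrate, which was started by NADPH regeneration following 10 min room-temperature compound preincubation; ketoconazole positive control.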

[15] = target: Cytochrome P450 1A2 (Homo sapiens) (UniProt P05177); test: Cytochrome P450 Family 1 Subfamily A Member 2 (CYP1A2) small molecule antagonists: luciferase reporter qHTS assay (AID 1671199); also: nearly all actives have a fitted effect of over 50% in size; also: potency is read from the fitted curve at half-maximal effect; as to activity change, negative = inhibition: series mostly up to about 120 µM
Summary of the method: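 Room-temperature CYP1A2 reaction with proluciferin substrate: compounds added from DMSO, 10 min preincubation, NADPH regeneration for 1 h. Luciferin detection reagent then added; luminescence recorded as RLU.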

[16] = target: Voltage-gated inwardly rectifying potassium channel KCNH2 (Homo sapiens) (UniProt Q12809); test: Human Ether-a-go-go-Related Gene (hERG) channel small molecule antagonists: fluorescence cell-based qHTS assay (AID 1671200);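 also: hERG-expressing U2OS cells given a thallium stimulus after FluxOR II dye loading; series mostly up to about 77 µM; nearly all actives have a fitted effect of over 50% in size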
Summary of the method: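 Quantitative HTS in hERG-U2OS cells: thallium entry through the channel reports activity, read as continuous 480/540 nm fluorescence over 2 min after stimulus addition.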

[17] = target: Cytochrome P450 3A4 (Homo sapiens) (UniProt P08684); test: Cytochrome P450 Family 3 Subfamily A Member 4 (CYP3A4) small molecule antagonists: luciferase reporter qHTS assay (AID 1671201)
Summary of the method: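 Inhibition of CYP3A4 is measured as loss of light: the enzyme converts a proluciferin substrate to luciferin, detected luminescently. Reaction ran 1 h at room temperature with NADPH regeneration after a 10 min compound preincubation.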

[18] = target: Cytochrome P450 2C9 (Homo sapiens) (UniProt P11712); test: Cytochrome P450 Family 2 Subfamily C Member 9 (CYP2C9) small molecule antagonists: luciferase reporter qHTS assay (AID 1671198); also: nearly all actives have a fitted effect of over 50% in size; also: potency is read from the fitted curve at half-maximal effect; as to activity change, negative = inhibition: series mostly up to about 120 µM
Summary of the method: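 CYP2C9 activity was measured with a P450-Glo proluciferin substrate. Enzyme–substrate mix was held with compound for 10 min at room temperature, then NADPH regeneration solution was added for 1 h at 37C. Luciferin product was read as luminescence.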
% is scaled to controls: 0 for no effect and ±100 for the full control effect.

Sequence of Voltage-gated inwardly rectifying potassium channel KCNH2 (Homo sapiens) (Q12809 whole entry, looked up): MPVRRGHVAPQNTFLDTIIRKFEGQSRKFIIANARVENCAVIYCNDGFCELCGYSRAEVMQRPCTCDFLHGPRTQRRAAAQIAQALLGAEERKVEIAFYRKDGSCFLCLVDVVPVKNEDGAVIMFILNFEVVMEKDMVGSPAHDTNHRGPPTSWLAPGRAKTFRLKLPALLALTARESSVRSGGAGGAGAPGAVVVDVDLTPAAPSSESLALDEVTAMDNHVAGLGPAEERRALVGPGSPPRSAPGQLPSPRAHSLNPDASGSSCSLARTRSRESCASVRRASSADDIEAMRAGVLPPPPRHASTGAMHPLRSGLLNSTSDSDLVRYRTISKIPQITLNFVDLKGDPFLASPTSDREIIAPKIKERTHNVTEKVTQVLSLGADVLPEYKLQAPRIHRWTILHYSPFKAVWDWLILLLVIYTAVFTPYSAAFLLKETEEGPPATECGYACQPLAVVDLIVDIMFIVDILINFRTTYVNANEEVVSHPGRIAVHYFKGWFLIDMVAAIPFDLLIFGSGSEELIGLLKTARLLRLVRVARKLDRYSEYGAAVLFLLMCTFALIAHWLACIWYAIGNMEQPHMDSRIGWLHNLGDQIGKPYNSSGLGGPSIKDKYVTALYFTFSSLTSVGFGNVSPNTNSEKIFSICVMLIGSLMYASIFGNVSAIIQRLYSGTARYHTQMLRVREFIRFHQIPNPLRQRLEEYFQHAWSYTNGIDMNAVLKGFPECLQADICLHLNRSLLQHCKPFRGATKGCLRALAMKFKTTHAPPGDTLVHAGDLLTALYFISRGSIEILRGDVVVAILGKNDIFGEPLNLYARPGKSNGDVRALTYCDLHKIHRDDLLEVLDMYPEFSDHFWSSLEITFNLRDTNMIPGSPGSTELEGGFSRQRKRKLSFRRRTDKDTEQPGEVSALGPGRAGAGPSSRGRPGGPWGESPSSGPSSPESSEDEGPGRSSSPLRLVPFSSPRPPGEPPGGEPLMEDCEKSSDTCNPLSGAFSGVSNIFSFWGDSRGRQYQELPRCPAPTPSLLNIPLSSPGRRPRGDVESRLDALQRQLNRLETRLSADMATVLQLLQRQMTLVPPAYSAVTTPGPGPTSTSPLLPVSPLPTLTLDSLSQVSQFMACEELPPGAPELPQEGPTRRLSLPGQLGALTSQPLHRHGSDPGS
Sequence of Cytochrome P450 1A2 (Homo sapiens) (P05177 whole entry, looked up): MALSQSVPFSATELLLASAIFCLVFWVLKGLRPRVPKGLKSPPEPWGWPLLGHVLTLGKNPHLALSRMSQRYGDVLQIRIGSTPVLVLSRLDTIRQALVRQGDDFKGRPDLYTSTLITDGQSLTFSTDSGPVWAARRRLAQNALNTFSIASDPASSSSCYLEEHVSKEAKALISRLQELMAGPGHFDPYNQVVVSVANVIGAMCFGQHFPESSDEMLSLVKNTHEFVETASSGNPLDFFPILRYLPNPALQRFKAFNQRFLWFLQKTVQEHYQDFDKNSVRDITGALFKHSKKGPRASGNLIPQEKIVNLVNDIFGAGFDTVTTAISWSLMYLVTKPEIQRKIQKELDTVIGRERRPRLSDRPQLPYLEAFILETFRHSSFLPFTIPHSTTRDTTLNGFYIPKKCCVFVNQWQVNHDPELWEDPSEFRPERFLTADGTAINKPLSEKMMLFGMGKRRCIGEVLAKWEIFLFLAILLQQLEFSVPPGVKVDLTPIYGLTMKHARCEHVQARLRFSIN
Sequence of Cytochrome P450 2C9 (Homo sapiens) (P11712 whole entry, looked up): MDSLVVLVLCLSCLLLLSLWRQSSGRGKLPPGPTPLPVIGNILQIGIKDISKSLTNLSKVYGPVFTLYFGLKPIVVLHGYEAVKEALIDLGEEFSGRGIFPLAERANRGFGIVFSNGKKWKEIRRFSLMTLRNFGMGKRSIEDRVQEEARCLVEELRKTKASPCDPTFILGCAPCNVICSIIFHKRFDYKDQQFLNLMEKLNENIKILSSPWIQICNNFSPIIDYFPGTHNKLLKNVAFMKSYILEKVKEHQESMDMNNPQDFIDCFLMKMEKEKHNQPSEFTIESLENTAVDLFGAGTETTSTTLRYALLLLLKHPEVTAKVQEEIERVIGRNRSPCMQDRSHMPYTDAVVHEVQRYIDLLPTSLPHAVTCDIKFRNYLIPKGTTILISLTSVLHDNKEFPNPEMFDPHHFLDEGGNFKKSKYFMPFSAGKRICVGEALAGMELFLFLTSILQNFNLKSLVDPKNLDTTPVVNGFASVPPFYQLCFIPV
Sequence of Thyrotropin-releasing hormone receptor (Homo sapiens) (P34981 whole entry, looked up): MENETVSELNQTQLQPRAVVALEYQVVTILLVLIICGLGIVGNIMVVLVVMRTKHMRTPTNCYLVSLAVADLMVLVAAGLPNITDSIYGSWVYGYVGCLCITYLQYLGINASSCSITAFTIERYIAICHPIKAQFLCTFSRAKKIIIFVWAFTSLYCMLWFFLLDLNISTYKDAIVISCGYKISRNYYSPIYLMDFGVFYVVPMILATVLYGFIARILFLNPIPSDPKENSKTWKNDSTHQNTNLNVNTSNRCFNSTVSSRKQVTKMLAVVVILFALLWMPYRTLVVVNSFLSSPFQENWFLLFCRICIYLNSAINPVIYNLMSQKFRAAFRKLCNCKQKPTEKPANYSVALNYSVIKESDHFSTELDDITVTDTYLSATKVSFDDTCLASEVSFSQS
Sequence of Cytochrome P450 2D6 (Homo sapiens) (P10635 whole entry, looked up): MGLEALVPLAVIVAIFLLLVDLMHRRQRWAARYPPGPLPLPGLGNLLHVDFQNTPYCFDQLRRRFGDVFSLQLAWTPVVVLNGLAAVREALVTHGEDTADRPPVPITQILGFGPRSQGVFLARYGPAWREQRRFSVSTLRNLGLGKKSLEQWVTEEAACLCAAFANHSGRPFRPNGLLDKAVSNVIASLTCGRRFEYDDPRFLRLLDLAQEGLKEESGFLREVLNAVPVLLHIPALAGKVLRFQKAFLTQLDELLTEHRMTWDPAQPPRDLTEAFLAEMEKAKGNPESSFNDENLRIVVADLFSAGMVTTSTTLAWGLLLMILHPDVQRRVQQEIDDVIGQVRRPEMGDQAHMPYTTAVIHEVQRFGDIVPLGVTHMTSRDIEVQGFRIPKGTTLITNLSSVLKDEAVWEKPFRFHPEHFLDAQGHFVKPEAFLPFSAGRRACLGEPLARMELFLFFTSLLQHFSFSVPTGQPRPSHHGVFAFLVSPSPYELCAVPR
Sequence of Cytochrome P450 2C19 (Homo sapiens) (P33261 whole entry, looked up): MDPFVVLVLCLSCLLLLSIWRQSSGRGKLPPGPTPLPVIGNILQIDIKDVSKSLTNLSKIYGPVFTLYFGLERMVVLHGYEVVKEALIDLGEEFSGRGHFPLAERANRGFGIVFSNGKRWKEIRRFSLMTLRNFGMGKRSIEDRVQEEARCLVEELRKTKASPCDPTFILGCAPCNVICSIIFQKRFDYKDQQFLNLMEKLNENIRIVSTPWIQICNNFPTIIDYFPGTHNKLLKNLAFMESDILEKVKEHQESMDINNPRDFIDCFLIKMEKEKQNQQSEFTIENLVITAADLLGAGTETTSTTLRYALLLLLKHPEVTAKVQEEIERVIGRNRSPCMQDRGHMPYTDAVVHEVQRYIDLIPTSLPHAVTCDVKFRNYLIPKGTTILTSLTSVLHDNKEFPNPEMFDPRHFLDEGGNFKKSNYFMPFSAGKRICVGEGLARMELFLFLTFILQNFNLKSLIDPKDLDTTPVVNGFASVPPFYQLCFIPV
Sequence of Nuclear receptor subfamily 1 group I member 2 (Homo sapiens) (O75469 whole entry, looked up): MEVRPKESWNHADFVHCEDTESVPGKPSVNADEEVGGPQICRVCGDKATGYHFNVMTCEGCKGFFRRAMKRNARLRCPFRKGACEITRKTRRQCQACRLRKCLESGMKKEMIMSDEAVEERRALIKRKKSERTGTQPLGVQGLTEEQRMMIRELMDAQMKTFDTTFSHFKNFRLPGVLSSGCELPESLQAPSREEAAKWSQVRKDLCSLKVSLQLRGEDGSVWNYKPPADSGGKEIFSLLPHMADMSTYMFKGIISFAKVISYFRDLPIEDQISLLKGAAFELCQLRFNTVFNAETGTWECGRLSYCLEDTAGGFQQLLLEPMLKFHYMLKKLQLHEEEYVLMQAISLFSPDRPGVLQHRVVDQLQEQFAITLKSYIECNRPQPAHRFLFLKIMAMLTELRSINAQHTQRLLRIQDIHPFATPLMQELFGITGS
Sequence of Cytochrome P450 3A4 (Homo sapiens) (P08684 whole entry, looked up): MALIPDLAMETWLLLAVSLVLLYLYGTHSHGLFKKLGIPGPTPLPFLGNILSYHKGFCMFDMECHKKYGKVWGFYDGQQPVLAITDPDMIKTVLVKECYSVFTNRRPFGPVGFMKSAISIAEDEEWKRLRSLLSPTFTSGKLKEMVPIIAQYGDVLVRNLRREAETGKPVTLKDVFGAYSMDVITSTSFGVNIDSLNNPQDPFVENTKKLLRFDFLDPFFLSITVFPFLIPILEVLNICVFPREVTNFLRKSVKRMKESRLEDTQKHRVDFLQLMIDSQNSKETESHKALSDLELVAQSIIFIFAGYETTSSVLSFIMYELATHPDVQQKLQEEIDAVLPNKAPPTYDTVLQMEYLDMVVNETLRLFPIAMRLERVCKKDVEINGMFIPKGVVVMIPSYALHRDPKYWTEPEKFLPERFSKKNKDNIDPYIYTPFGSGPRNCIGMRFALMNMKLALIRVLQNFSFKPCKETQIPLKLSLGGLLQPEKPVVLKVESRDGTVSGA
Sequence of Nuclear receptor subfamily 1 group I member 2 (Rattus norvegicus) (Q9R1A7 whole entry, looked up): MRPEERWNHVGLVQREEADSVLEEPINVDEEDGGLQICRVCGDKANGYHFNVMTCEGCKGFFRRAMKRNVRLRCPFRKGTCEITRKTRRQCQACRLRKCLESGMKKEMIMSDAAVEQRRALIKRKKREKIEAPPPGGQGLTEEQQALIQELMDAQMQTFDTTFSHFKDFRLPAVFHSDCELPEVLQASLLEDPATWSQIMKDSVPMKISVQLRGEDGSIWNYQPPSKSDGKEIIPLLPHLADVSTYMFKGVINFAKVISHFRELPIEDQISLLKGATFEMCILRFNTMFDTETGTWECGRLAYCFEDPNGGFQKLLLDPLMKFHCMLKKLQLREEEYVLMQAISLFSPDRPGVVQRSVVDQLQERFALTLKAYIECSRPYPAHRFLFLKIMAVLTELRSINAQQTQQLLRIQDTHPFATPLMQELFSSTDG

CC(=O)Nc1ncc([N+](=O)[O-])s1
inactive: outcome [1] | outcome [2] | outcome [3] | outcome [4] | Potency [5] | outcome [6] | Potency [7] | outcome [8] | Potency [9] | Potency [10] | max activation [11] -3.65% | outcome [12] | Potency [13] | Potency [14] | Potency [16] | Potency [17]
active: Potency [15] 15.5 µM

CCCCCCCCCCCCC1CO1 (stereo not given)
inactive: outcome [1] | outcome [2] | outcome [3] | outcome [4] | Potency [5] | outcome [6] | Potency [7] | outcome [8] | Potency [9] | Potency [10] | Potency [13] | Potency [14] | Potency [18] | Potency [15] | Potency [16]

Cc1ccccc1C(=O)N1CC/C(=N\OS(=O)(=O)O)c2ccc(Cl)cc21
inactive: outcome [1] | outcome [2] | outcome [3] | outcome [4] | Potency [5] | outcome [6] | Potency [7] | outcome [8] | Potency [9] | Potency [10] | Potency [13] | Potency [15] | Potency [16]
active: Potency [18] 4.36 µM

Nc1ccc(/C=C/c2ccc(N)cc2S(=O)(=O)O)c(S(=O)(=O)O)c1
inactive: activity change, negative = cytotoxicity [1] 12.6% [at 0.29 µM] | activation [2] 1.21% [at 0.29 µM] | activity, negative = inhibition [3] -5.44% [at 0.194 µM] | activation [4] 0.0703% [at 0.218 µM] | activity change, negative = cytotoxicity [5] 11% [at 0.349 µM] | caspase activation [6] 0.454% [at 0.349 µM] | activity change, negative = cytotoxicity [7] 8.5% [at 0.349 µM] | caspase-3/7 activation [8] -0.823% [at 0.349 µM] | activity change, negative = cytotoxicity [9] 1.29% [at 0.349 µM] | activation [10] -2.19% [at 0.349 µM] | max activation [11] -1.81% | outcome [12] | activity change, negative = inhibition [13] -0.348% [at 0.435 µM] | activity change, negative = inhibition [14] 14.7% [at 0.435 µM] | activity change, negative = inhibition [18] 3.26% [at 0.435 µM] | activity change, negative = inhibition [15] 12.7% [at 0.435 µM]

Cc1ccccc1N1CCN(CCc2nnc3n2CCCC3)CC1
inactive: outcome [1] | outcome [2] | outcome [3] | outcome [4] | Potency [5] | outcome [6] | Potency [7] | outcome [8] | Potency [9] | Potency [10] | Potency [14] | Potency [18] | Potency [17]
active: Potency [13] 13.8 µM

BrC/C=C/CBr
inactive: activity change, negative = cytotoxicity [1] 11.2% [at 15.8 µM] | activation [2] 1.06% [at 15.8 µM] | activity, negative = inhibition [3] 0.461% [at 10.5 µM] | activation [4] 0.238% [at 11.8 µM] | activity change, negative = cytotoxicity [5] 5.06% [at 19 µM] | caspase activation [6] -0.853% [at 19 µM] | activity change, negative = cytotoxicity [7] 8.86% [at 19 µM] | caspase-3/7 activation [8] 0.312% [at 19 µM] | activity change, negative = cytotoxicity [9] -3.88% [at 19 µM] | activation [10] -6.32% [at 19 µM] | activity change, negative = inhibition [14] -2.14% [at 23.6 µM] | activity change, negative = inhibition [18] -9.58% [at 23.6 µM] | activity change, negative = inhibition [15] -13.1% [at 23.6 µM] | activity change, negative = inhibition [16] 3.44% [at 15.8 µM] | activity change, negative = inhibition [17] 0.976% [at 23.6 µM]

CC(=O)OC(C)c1ccccc1 (stereo not given)
inactive: outcome [1] | outcome [2] | outcome [3] | outcome [4] | Potency [5] | outcome [6] | Potency [7] | outcome [8] | Potency [9] | Potency [10] | Potency [13] | Potency [14] | Potency [18] | Potency [15] | Potency [16] | Potency [17]

NC(Cc1c[nH]c2ccccc12)C(=O)O (stereo not given)
inactive: outcome [1] | outcome [2] | outcome [3] | outcome [4] | Potency [5] | outcome [6] | Potency [7] | outcome [8] | Potency [9] | Potency [10] | Potency [16]
active: Potency [13] 17.5 µM | Potency [18] 31.1 µM
